This note sets out measurements from ChEMBL document CHEMBL4888484, “Replenishing the malaria drug discovery pipeline: Screening and hit evaluation of the MMV Hit Generation Library 1 (HGL1) against asexual blood stage Plasmodium falciparum ,using a nano luciferase reporter read-out” (2022).

Molecules are shown by their SMILES. The campaign covered roughly 150,000 compounds. About 540 (0.36%) showed an effect of 50% or more. The sample as a whole holds a higher share of strong results than the screen did.

The assay concerns Plasmodium falciparum. Put plainly: Primary screen in NF54 nanoGlo assay, in single point, at 2uM, 72h; a lower Z score goes with more inhibition. Format: functional, Erythrocyte. As to conditions: timepoint 72 hour.
`CCOC(=O)N1CCCC[C@H](NC2CCN(c3ccc(F)c(F)c3)CC2)C1`: the “% Inhibition” value is 4% and the Z score is listed as -0.83.

For `Cc1c(F)cccc1-c1ccc(CNc2cccc(CN3CCC(O)CC3)c2)o1`, the “% Inhibition” value amounted to 8% and the Z score is -0.88.

As for `c1ccn2cc(Cc3nc(C4CC4)cs3)nc2c1`, the “% Inhibition” value is 5% and the Z score was -0.54.

As to `CCc1ccc(-c2cnc3ccccc3n2)cc1NC(=O)[C@@H](NS(=O)(=O)c1ccccc1)C(C)C`, the “% Inhibition” value is on record as 4% and the Z score was found to be -0.61.

`COC(C)(C)CCC[C@H](C)CCNCC(C)(C)N1CCOCC1`: the “% Inhibition” value was determined as 1% and the Z score is recorded as -0.18.

Consider `Cc1ccsc1C(=O)NCCNc1ncccn1`, for which the “% Inhibition” value is -7% and the Z score was determined as 0.93.

On to `CC[C@H](C)NC(=O)c1sc2nc(C)c(C(=O)Nc3ccc(C)cc3C)c(-c3cccs3)c2c1N`, for which the “% Inhibition” value is 17% and the Z score is recorded as -2.61.

On to `O=C1COc2ccccc2N1Cc1nc(-c2ccc(N3CCOCC3)cc2)no1`, for which the “% Inhibition” value came to -19% and the Z score was 2.51.

`COc1ccc(Cl)cc1CNCCN(C)C`: the “% Inhibition” value is given as -7% and the Z score came to 0.59.

On to `COc1ccc(-c2cc3n(n2)CCC(=O)N3Cc2ccc(C(=O)NCCN3CCCCC3)cc2)cc1`, for which the “% Inhibition” value was 10% and the Z score was -1.2.

For `Cc1c([C@@H](NCC(=O)N2CCC(C(N)=O)CC2)C(C)C)oc2ccccc12`, the “% Inhibition” value is reported as -13% and the Z score worked out at 1.5.

As for `COc1ccccc1N1CCN(C(=O)[C@H](C)n2ccnc2)CC1`, the “% Inhibition” value stood at -19% and the Z score is 2.94.

Take `CN1C(=O)CCC12CCN(S(=O)(=O)Cc1ccc(Cl)cc1F)CC2`: the “% Inhibition” value was found to be -3% and the Z score is reported as 0.59.

In the case of `CCCc1nnsc1C(=O)N1CCc2nc(NC(=O)OCC)sc2C1`, the “% Inhibition” value is given as -5% and the Z score came out at 1.08.

`Cc1ccc2[nH]c3c(c2c1)C[C@@H](N1C(=O)CN(CC(C)C)C1=O)CC3`: the “% Inhibition” value is -3% and the Z score was 0.39.

Take `Cn1n[n+](CCCCC(Cl)(Cl)Cl)c2ccccc21`: the “% Inhibition” value turned out to be 65% and the Z score is recorded as -4.82.

Turning to `C=CCN1C(=O)OC(C)(CCC=C(C)C)C1(C)O` (configuration not stated), the “% Inhibition” value was determined as 76% and the Z score is on record as -1.64.

Regarding `CCC1=Nc2ccccc2N=C(NC(=O)C(C)C)[C@H]1c1ccc(F)cc1`, the “% Inhibition” value was found to be 64% and the Z score is reported as -2.85.

In the case of `CC(C)C(=O)N1CCc2ccc(OCc3nc(C(=O)N(C)Cc4ccccc4)cs3)cc2[C@@H]1c1ccccc1`, the “% Inhibition” value is listed as 1% and the Z score came to -0.07.

`COCC(=O)N[C@H]1CO[C@H]2[C@@H]1OC[C@@H]2Nc1nccc(-c2ccc(OC)cc2)n1`: the “% Inhibition” value came out at -5% and the Z score is 0.87.

As for `COc1cc(C)c2[nH]c3c(c(=O)c2c1)CN(CC(=O)Nc1ccc(F)c(C)c1)CC3`, the “% Inhibition” value is on record as 43% and the Z score is listed as -1.61.

With `COc1ccc(-c2ccnc(N[C@H]3CCN(C4CCOCC4)C3=O)n2)cc1`, the “% Inhibition” value stood at -13% and the Z score is reported as 2.48.

As to `COCCCN(Cc1ccco1)C[C@H](O)COC(C)(C)C`, the “% Inhibition” value is listed as 2% and the Z score is given as -0.27.

As to `Cc1nn(C)c(C)c1CC(=O)N1CCC2(CCC2)S(=O)(=O)CC1`, the “% Inhibition” value was -5% and the Z score is listed as 0.46.

Turning to `C[C@H]1CCC[C@@H](NCCc2ccccc2)CCC/C=C/c2cc(O)cc(O)c2C(=O)O1`, the “% Inhibition” value is listed as 73% and the Z score is reported as -6.47.

As to `CN(C)c1nc2cc(NC(=O)Cc3noc4ccccc34)ccc2o1`, the “% Inhibition” value was -15% and the Z score worked out at 2.38.

In the case of `Cc1ccc(S(=O)(=O)Nc2cc3nc4ccccc4nc3n2CCc2ccccc2)cc1`, the “% Inhibition” value amounted to 100% and the Z score is listed as -10.64.

As for `Cc1ccc(C)c(NC(=O)c2c(Oc3ccc(F)cc3)nc(C)c(Cl)c2C)c1`, the “% Inhibition” value is given as -8% and the Z score is given as 1.01.

For the molecule `O=C(NCc1n[nH]c(=O)[nH]1)c1ccc(Br)c(F)c1`, the “% Inhibition” value was -6% and the Z score amounted to 0.79.

Turning to `FC(F)(F)C1CN(c2nc(-c3ccccn3)nc3c2CCC3)C1`, the “% Inhibition” value amounted to 75% and the Z score was -13.36.

Turning to `Cc1ccc(O)c(CNCC2(c3ccccc3Cl)CCOCC2)n1`, the “% Inhibition” value worked out at 98% and the Z score is on record as -10.48.

Take `COc1ccc(-c2cc3n(n2)C[C@@](C)(C(=O)NCc2ccccc2OC)N(c2cc(C)cc(C)c2)C3=O)cc1`: the “% Inhibition” value is listed as 9% and the Z score came out at -1.43.

For the molecule `Cc1nn(C2CCCC2)c2nc(-c3cccs3)[nH]c12`, the “% Inhibition” value was -10% and the Z score is reported as 1.39.

For `CN1CCN(C2(CNC(=O)Nc3ccccc3C(F)(F)F)CCCC2)CC1`, the “% Inhibition” value was -2% and the Z score turned out to be 0.33.

For `COc1ccc(C(=O)N2c3ncnn3C(c3ccccc3)CC2c2ccc(C)cc2)cc1OC` (configuration not stated), the “% Inhibition” value is 76% and the Z score was -10.75.

With `CC(C)CC[C@@H](CCNCc1ccccn1)c1ccc(Cl)cc1`, the “% Inhibition” value is given as 25% and the Z score is listed as -3.14.

As to `CCOC(=O)c1cn(CC2CCCCC2)c2nc(C)ccc2c1=O`, the “% Inhibition” value is 23% and the Z score is -2.66.

As to `CCC(CC)N(Cc1ccc2c(c1)OCO2)C(=O)Cc1cccnc1`, the “% Inhibition” value is on record as 23% and the Z score is on record as -2.95.

For the molecule `Nc1cc(-c2cc(O)cc(CC[C@H]3CCCCN3)c2)ccn1`, the “% Inhibition” value is recorded as 9% and the Z score worked out at -1.53.

Take `Cc1csc(Oc2ccc(N)cc2F)n1`: the “% Inhibition” value was -12% and the Z score is 1.47.

For the molecule `COc1ccc(CNC/C=C/c2ccccc2)cc1`, the “% Inhibition” value is -20% and the Z score is 2.3.
